Luciferase inh: inhibitors of firefly (Photinus pyralis) luciferase | P08659 | purified P. pyralis luciferase, luminescence, biochemical | Potency, µM (titrated, usually from 115 µM), actives largely listed as inhibitors | 2.5% of 76,000 active | AID 1347043; further: nearly all actives have a fitted effect of over 65% in size
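Purified 10nM P. pyralis luciferase with 10uM D-luciferin and 10uM ATP in 50mM Tris acetate pH 7.5, 10mM Mg acetate, 0.01% Tween-20, 0.05% BSA. qHTS titration; luminescence read by CCD imager.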
3T3 cytotox: kills NIH 3T3 cells. NIH 3T3 viability, CellTiter-Glo ATP luminescence, 48-72 h. AID 1345082. 4.3% of 94,000 active. Potency, µM (doses to about 96.7 µM), inactives show at the top dose activity change, negative = cytotoxicity, hits mostly inhibitors; further: nearly all actives have a fitted effect of over 55% in size
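Viability of NIH 3T3 cells after 48 or 72 hr compound treatment at 37 °C was assessed by CellTiter-Glo, with luminescence imaged following a 10 min room-temperature step.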
NPR1 antag: human Npr1 receptor antagonism | P16066 | HEK293 hNpr1 GloSensor cGMP, ANP-stimulated luminescence | Potency, µM (titrated, usually from 46.3 µM), for inactives: at the highest dose activity change, negative = inhibition, hits mostly inhibitors | 1.6% of 76,000 active | AID 1347048; calls by dose curve; further: nearly all actives have a fitted effect of over 60% in size
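HEK293 cells stably expressing human Npr1 and cGMP GloSensor pGS-40F, loaded 2 h with 2% GloSensor reagent, given compound 30 min at room temperature. Luminescence read before and 20 min after 0.1 nM hNppA.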
GPT2 inh: GPT2 alanine aminotransferase inhibition | Recombinant GPT2, coupled pyruvate oxidase/HRP Amplex Red fluorescence | AID 1671188 | 0.25% of 100,000 active | Potency, µM (highest dose often 57.7 µM), without a hit: top-dose activity change, negative = inhibition, hits mostly inhibitors | Q8TD30; further: nearly all actives have a fitted effect of over 60% in size
Target sequence (Q8TD30 whole entry, looked up): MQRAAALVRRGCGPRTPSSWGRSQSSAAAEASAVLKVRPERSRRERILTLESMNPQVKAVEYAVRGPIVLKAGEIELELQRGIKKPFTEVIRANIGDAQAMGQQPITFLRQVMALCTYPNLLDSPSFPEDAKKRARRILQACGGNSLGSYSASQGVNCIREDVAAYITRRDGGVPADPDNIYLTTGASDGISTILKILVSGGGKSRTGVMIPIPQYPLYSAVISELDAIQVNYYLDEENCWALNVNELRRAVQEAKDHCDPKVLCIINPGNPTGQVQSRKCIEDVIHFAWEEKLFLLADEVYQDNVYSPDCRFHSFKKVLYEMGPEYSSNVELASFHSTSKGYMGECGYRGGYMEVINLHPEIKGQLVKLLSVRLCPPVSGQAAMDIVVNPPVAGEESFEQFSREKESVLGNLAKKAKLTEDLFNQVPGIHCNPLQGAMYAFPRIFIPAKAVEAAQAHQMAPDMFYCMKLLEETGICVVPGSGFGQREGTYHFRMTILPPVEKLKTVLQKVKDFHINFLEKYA
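Fluorescence of coupled pyruvate oxidase/HRP/Amplex Red system (50uM Amplex, 30 min, dark) reports pyruvate formed by GPT2. Enzyme reaction: 10ng/uL GPT2, 2mM L-alanine, 250uM a-KG, 30 min room temperature, pH 7.5; 50uM AOA control.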
HEK293 tox: HEK 293 cell cytotoxicity; HEK 293 viability, ATP luminescence (CellTiter-Glo), 48-72 h; Potency, µM (top dose mostly 115 µM), without a hit: at the top dose activity change, negative = cytotoxicity, hits mostly inhibitors; 6.6% of 94,000 active; AID 1345083; further: nearly all actives have a fitted effect of over 60% in size
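HEK 293 seeded at 250 cells/well receive compound via pintool. After 48 or 72 hr at 37 degree Celsius, 5% CO2 and 95% humidity, CellTiter-Glo is dispensed and luminescence read following 10 min at room temperature.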
The depositor's hits bear a star; i = inactive; ? = inconclusive; / = not tested or not shown; [ ] = another dose, or the depositor's remark. Hits are enriched below; roughly 10% of the tested compounds scored in any of these assays. Unless noted, the call rests on the fitted dose curve; in most records, active means well fitted curve in the direction sought with a large enough effect; inconclusive means small, poorly fitted or top-dose-only effect, or another doubt; inactive means no such curve, though single readings can be large; an effect the other way counts as inactive or inconclusive. On the % scale 0 is the no-effect control and ±100 the full control effect; potency means the concentration at half of the fitted maximal effect.

SMILES	Luciferase inh	3T3 cytotox	NPR1 antag	GPT2 inh	HEK293 tox
CCOC(=O)[C@@H]1CN(C(=O)c2ncoc2-c2ccccc2)[C@H]2c3ccc(OC)cc3O[C@@H]12	/	-29.3%	/	/	?
CCOC(=O)C1CCCN(C(=O)C2CCc3nnc(C4CC4)n32)C1 (stereo not drawn)	/	25.1µM*	/	i	?
Cc1nc(NC(=O)C2CC(=O)N(c3n[nH]c4cccc(F)c34)C2)sc1C (stereo not drawn)	i	-9.2%	2.0%	0.8%	?
CC(=O)NC1(C)CN(Cc2ccc(-c3cccc(F)c3)s2)C1	?	?	-2.3%[70.6 µM]	i	?
Cc1cc(C)n(CCC(=O)NCc2cccnc2Oc2ccccc2F)n1	i	-15.4%	17.6%	-12.6%	-4.4%
CCOc1ccc(-c2cc3c(=O)n(CCNC(=O)c4ccc(C)c(C)c4)ccn3n2)cc1	i	-9.8%	7.8%	i	2.9%
CC(=O)NC1CCCN(Cc2cccc(-c3ccc(C)c(Cl)c3)c2)C1 (stereo not drawn)	/	35.5µM*	/	-6.6%	20µM*
Cc1nn(-c2ccc(C(F)(F)F)cc2)c(C)c1[C@@H]1C=C[C@@H](NC(=O)c2cccs2)C1	?	28.2µM*	-10.7%[70.6 µM]	-7.4%[88.5 µM]	?
COc1ccc(C(=O)N2CCCC3(C2)NC(=O)N(Cc2ccc(Cl)cc2)C3=O)cc1 (stereo not drawn)	i	-19.9%	-13.1%	i	50.1µM*
Cc1ccc(C(=O)NCC2Cn3cccc3C(=O)N2CC(C)C)cn1 (stereo not drawn)	i	-7.6%	4.1%	-17.1%	-8.0%
CCNC(=O)c1cccc2c1CCN2C(=O)Nc1ccc(C)cc1	0.282µM*	?	2.24µM*	1.1%	?
CCC(=O)N1CC(Oc2ccccc2-c2nc(C3CC3)no2)C1	/	-15.6%	/	i	-2.0%
O=C(NC1CCC(O)CC1)c1ccc(-c2ncc3cnc(-c4cccc(F)c4)cn23)cc1 (stereo not drawn)	i	-25.8%[138 µM]	-2.6%[70.6 µM]	i	70.8µM*
COc1ccc(CN2C(=O)[C@@H]3C[C@@H](CN3Cc3ccccc3C)Oc3ccccc32)cc1	i	?	-30.1%[70.6 µM]	-3.5%[88.5 µM]	70.8µM*
CN(C)c1nccnc1OC1CCN(C(=O)c2ccoc2)C1 (stereo not drawn)	39.8µM*	i	3.2%	-2.0%	22.5%
O=C(c1ccc2c(c1)OCO2)N1CCC(n2cc(-c3nc(-c4ccccc4)no3)nn2)CC1	?	?	?	i	?
CC1=C[C@@H](CN2CCN(c3ccccn3)CC2)[C@H](C(C)C)C[C@H]1Cc1nnc(C)o1	i	?	7.4%[70.6 µM]	-6.3%[88.5 µM]	?
CC(=O)Nc1cccc(-c2ccnc(-c3nnc(C)n3CCN3CCOCC3)c2)c1	i	?	-2.1%[70.6 µM]	-20.3%[88.5 µM]	-11.6%[172 µM]
CC1=C[C@@H](CN(C)CCO)[C@H](C(C)C)C[C@H]1Cc1nnc(-c2ccc(N(C)C)cc2)o1	i	39.8µM*	-0.6%[70.6 µM]	-11.7%[88.5 µM]	63.1µM*
COc1ccc2[nH]c3c(c2c1)CCN(C)C31CCN(C(=O)c2ccnn2C)CC1	i	-17.1%	-0.6%	-10.2%	-13.3%
COc1cccc(CC(=O)Nc2ccc3c(N4CCCCC4)ncnc3c2)c1	i	?	?	-1.9%	31.6µM*
Cc1ccccc1C(=O)N1CCCN(c2cc(-c3ccc(F)cc3)[nH]n2)CC1	i	-22.3%	-3.0%	-25.6%	?
COc1cccc(-c2cnc3n[nH]c(-c4ccc5c(c4)OCO5)c3n2)c1	i	50.1µM*	-10.7%[70.6 µM]	-0.2%[88.5 µM]	?
CSc1ccc(NC(=O)c2ccc3c(c2)N(C)C2CCCCN2C3=O)cc1 (stereo not drawn)	44.7µM*	?	-0.5%	i	?
Cc1cc(-c2cc3c(ccn3C(C)C)c(C(=O)NCc3c(C)cc(C)[nH]c3=O)n2)ccn1	i	44.7µM*	-7.8%[70.6 µM]	1.9%[88.5 µM]	44.7µM*
SMILES	Luciferase inh	3T3 cytotox	NPR1 antag	GPT2 inh	HEK293 tox
O=C(Nc1cccc(F)c1)C1CCN(C(=O)N2CC3CC(C2)[C@H]2CCCC(=O)N2C3)CC1 (stereo partly drawn)	i	i	-0.4%	i	-0.7%
Cc1nn(-c2ccc(F)cc2)c(C)c1[C@@H]1C=C[C@@H](NC(=O)CC(C)(C)CC(=O)O)C1	i	?	-10.4%[70.6 µM]	3.8%[88.5 µM]	-24.2%[172 µM]
COc1ccc(C2(C(=O)NCCc3ncc(C)n3C3CC3)CC2)cc1	i	-28.1%	4.5%	i	?
COc1ccccc1CN1Cc2cc(NC(=O)c3ccc4c(c3)OCO4)ccc2OC(C)C1=O (stereo not drawn)	i	?	-13.7%	i	39.8µM*
COc1ccccc1N1CCN(C(=O)C(C)[C@@H]2CCc3c(C)cc(OCCN4CCOCC4)c(C)c3C2)CC1 (stereo partly drawn)	i	?	?	i	22.4µM*
O=C(C1CCCN1C(=O)c1cccc(-c2ccccn2)c1)N1CCOCC1 (stereo not drawn)	/	-22.0%	/	-47.6%	-10.5%
COc1cccc(-c2cn3cc(C(=O)NCC4CCCCC4)nc3s2)c1	/	?	/	-7.4%	22.4µM*
Cc1nn(C)c(=O)n1C1CCN(C(=O)Nc2ccc3c(c2)OCCO3)CC1	/	-0.5%	/	2.0%	i
O=C1NC(=NC2CCCCC2)C2(CCCN(Cc3cccnc3)C2)N1c1cc(F)cc(F)c1 (stereo not drawn)	/	11.2µM*	/	0.0%	-9.6%
O=C(c1csc(-c2cccs2)n1)N1CCC2(CCCO2)CC1	35.5µM*	?	3.0%	i	?
Cc1ccc(-c2nnc(C3CN(C(=O)c4ccc(C)nc4)CC34CCOCC4)o2)cc1 (stereo not drawn)	i	1.2%	4.4%	1.6%	-4.0%
CC(C)N1C[C@@H]2C[C@H]1C(=O)N(Cc1ccccc1)c1ccccc1O2	i	50.1µM*	-21.8%[70.6 µM]	-13.7%[88.5 µM]	?
CC(=O)N1CC(C(=O)NC(C)c2ccccc2)CC(c2cccc(C)c2)C1 (stereo not drawn)	i	-16.8%	-0.5%	i	-18.0%
CCNC(=O)c1ccc2c(c1)C1(CCN(CC3CC3)C1)CN2Cc1ccccc1 (stereo not drawn)	i	?	-7.5%[70.6 µM]	?	?
Cc1cccc(-n2nc(C)c(CCC(=O)N3CCOCC3)c2Oc2ccccc2C)c1	i	?	-11.5%	i	?
O=C(Nc1ccc(Oc2ccccc2)cc1)N[C@H]1CO[C@H]2[C@@H]1OC[C@@H]2n1nnnc1Oc1ccc(-n2cncn2)cc1	i	?	-24.6%	-0.1%	25.1µM*
O=C(c1ccccn1)N1CCC(Cc2ccc(COc3ccncc3)cc2)CC1	/	25.1µM*	/	i	?
Cc1ccc(C(=O)N2CC[C@@H]3COCCN(C)[C@@H]3C2)s1	i	?	-0.6%	i	-6.1%

Bioassay records as filed in PubChem.
